Screens (PubChem BioAssay)
KCNQ2 pot: potentiators of rat KCNQ2 potassium channel | B-score at 10 µM | CHO-K1 KCNQ2, FluxOR thallium flux fluorescence; active compounds read high | actives 0.54% (n = 310,000) | AID 2239;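 active means fluorescence ratio B-score at least 3 SD of library B-scores, with initial fluorescence B-score within 3 of them, cut at about 5.3 in these data; same plate scores as AID 2156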;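 further: B-score of peak minus minimum over baseline fluorescence ratio after K+ and Tl+ stimulus; positive B-score means potentiation of KCNQ2 with more thallium influx and brighter signal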
Target sequence (O88943 whole entry, looked up): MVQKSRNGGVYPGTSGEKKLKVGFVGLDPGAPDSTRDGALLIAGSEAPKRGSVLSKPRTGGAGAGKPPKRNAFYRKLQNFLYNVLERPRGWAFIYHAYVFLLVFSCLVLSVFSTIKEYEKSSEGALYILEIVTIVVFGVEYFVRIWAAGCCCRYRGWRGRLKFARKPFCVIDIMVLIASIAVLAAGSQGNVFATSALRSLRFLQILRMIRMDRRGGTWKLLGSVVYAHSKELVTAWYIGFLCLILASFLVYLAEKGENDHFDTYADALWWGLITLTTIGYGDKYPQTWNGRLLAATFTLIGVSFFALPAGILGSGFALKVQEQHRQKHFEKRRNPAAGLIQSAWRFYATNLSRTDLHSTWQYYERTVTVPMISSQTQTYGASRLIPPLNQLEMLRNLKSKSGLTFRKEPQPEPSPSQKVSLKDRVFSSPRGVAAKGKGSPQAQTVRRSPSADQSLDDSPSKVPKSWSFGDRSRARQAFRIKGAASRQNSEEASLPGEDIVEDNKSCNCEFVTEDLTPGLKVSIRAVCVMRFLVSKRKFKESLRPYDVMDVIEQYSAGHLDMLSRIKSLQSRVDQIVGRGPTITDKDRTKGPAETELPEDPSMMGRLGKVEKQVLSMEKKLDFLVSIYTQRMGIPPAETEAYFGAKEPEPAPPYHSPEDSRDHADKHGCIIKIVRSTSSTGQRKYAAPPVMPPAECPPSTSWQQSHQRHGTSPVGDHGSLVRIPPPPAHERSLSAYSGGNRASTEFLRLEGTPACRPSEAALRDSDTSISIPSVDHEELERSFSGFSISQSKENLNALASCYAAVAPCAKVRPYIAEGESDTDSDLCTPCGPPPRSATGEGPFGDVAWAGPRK
KCNQ2 block: KCNQ2 (rat) channel inhibition | CHO-K1 KCNQ2, FluxOR thallium flux, 20 min; active compounds read low | B-score at 10 µM | actives 1.1% (n = 310,000) | AID 2156;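 active means fluorescence ratio B-score at most minus 3 library SDs, with starting brightness B-score within 2 library SDs, cut at about -5.5 in these data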
An asterisk follows results filed as active. A selection: hits, their analogues and other compounds. The true share with any hit is near 1.6%.

Results for CN(C)c1ccc(NC(=O)COC(=O)c2cc(=O)c3ccccc3o2)cc1 ?
KCNQ2 pot: 0.47; KCNQ2 block: inactive

Results for O=C(c1cccc(-c2nnc(-c3ccccc3)o2)c1)N1CCCCC1 ?
KCNQ2 pot: 0.13; KCNQ2 block: inactive

What do the screens show for `Cc1ccc(S(=O)(=O)N2CCN(CC(=O)NC3CCCc4ccccc43)CC2)c(C)c1` (configuration not stated)?
KCNQ2 pot: -6.11; KCNQ2 block: -6.11*

What do the screens show for `CC1(C)CC(=O)C(C2=NC3(CCCCCC3)Cc3ccccc32)=C(O)C1`?
KCNQ2 pot: -5.76; KCNQ2 block: -5.76*

Results for C=CCN(c1ccccc1)S(=O)(=O)c1cccc(C(=O)NCC(c2ccc(F)cc2)N2CCOCC2)c1 (configuration not stated) ?
KCNQ2 pot: -6.03; KCNQ2 block: -6.03*

What do the screens show for `O=C(CCC1CCCC1)Nc1ccccc1-c1ccccc1`?
KCNQ2 pot: 23.1*; KCNQ2 block: inactive

How did COc1cc(/C=C2\SC(=Nc3ccccc3)N(Cc3ccco3)C2=O)ccc1OC(C)C(=O)O (configuration not stated) do in these assays?
KCNQ2 block: inactive

How did CCCc1nnc(SCC(=O)Nc2ccc(OC)cc2)o1 do in these assays?
KCNQ2 pot: 0.53; KCNQ2 block: inactive

How did COc1ccc(CCNC(=O)C2CCCN(S(=O)(=O)c3ccccc3)C2)cc1 (configuration not stated) do in these assays?
KCNQ2 pot: 1.01; KCNQ2 block: inactive

What do the screens show for `C=CCn1c(SCc2nc3ccccc3c(=O)[nH]2)nc2scc(C3CC3)c2c1=O`?
KCNQ2 pot: 0.23; KCNQ2 block: inactive

Results for CC1CCCN(C(=O)C(Cc2ccccc2)n2cccc2)C1 (configuration not stated) ?
KCNQ2 pot: -6.45; KCNQ2 block: -6.45*

Results for CCCCN(C)C(=O)c1oc2ccc(S(=O)(=O)N3CCCCCC3)cc2c1C ?
KCNQ2 pot: -5.63; KCNQ2 block: -5.63*

Results for CCOC(=O)C1CCN(c2c(C(=O)c3ccccc3)cnc3ccc(CC)cc23)CC1 ?
KCNQ2 pot: -7.23; KCNQ2 block: -7.23*

What do the screens show for `Cc1ccc([N+](=O)[O-])cc1NC(=O)CN(C1CCCCC1)S(=O)(=O)c1ccc(Cl)cc1`?
KCNQ2 pot: -7.87; KCNQ2 block: -7.87*

How did O=C(COc1ncnc2ccc(Br)cc12)N1CCOCC1 do in these assays?
KCNQ2 pot: 0.98; KCNQ2 block: inactive

What do the screens show for `CCC(C)c1ccccc1OCCCCN1CCCC1` (configuration not stated)?
KCNQ2 pot: 1.29; KCNQ2 block: inactive

How did COc1ccc(Cl)cc1NC(=O)CN(C1CCCCC1)S(C)(=O)=O do in these assays?
KCNQ2 pot: -5.86; KCNQ2 block: -5.86*

How did CCn1c(C)cc(/C=C2/NC(=O)N(c3ccccc3)C2=O)c1C do in these assays?
KCNQ2 pot: 0.11; KCNQ2 block: inactive

What do the screens show for `c1ccc(Cn2c(CNc3nc4ccccc4n3CCN3CCOCC3)nc3ccccc32)cc1`?
KCNQ2 pot: -5.96; KCNQ2 block: -5.96*

Results for O=C(CC1SC(=Nc2ccccc2)N(CCc2c[nH]c3ccccc23)C1=O)Nc1ccccc1F (configuration not stated) ?
KCNQ2 pot: -6.69; KCNQ2 block: -6.69*

How did COCCNC(=O)CSc1ccccc1C(=O)NCC1CCCCC1 do in these assays?
KCNQ2 pot: 0.1; KCNQ2 block: inactive

How did Cc1ccc(C(=O)N/C(=C/c2ccc(-c3cccc([N+](=O)[O-])c3)o2)C(=O)NC(C)C)cc1 do in these assays?
KCNQ2 block: inactive

How did COCCN1CCN(Cc2nc(Cc3ccc(OC)c(OC)c3)no2)CC1 do in these assays?
KCNQ2 pot: 1.32; KCNQ2 block: inactive

What do the screens show for `CCC(C)(C)n1nnnc1C(c1cc2cc(C)ccc2[nH]c1=O)N1CCCc2ccccc21` (configuration not stated)?
KCNQ2 pot: 33.7*; KCNQ2 block: inactive

Results for CN(C)S(=O)(=O)c1ccc(C(=O)NCCOc2ccccc2)cc1 ?
KCNQ2 block: inactive

How did CC1(C)CC(=O)C(C(C#Cc2ccccc2)C2=C(O)CC(C)(C)CC2=O)=C(O)C1 do in these assays?
KCNQ2 pot: -5.66; KCNQ2 block: -5.66*

What do the screens show for `CSc1ccccc1NC(=O)CN(C1CCCCC1)S(C)(=O)=O`?
KCNQ2 block: inactive

What do the screens show for `CC(=O)Nc1nc(-c2cccc3ccccc23)cs1`?
KCNQ2 pot: 0.01; KCNQ2 block: inactive

Results for O=C(c1ccc2c(c1)OCO2)C1CCCN(Cc2cccn2-c2cccnc2)C1 (configuration not stated) ?
KCNQ2 pot: 0.02; KCNQ2 block: inactive

Results for CCn1cc(C(=O)NC2CCCCC2)c(=O)c2ccc(C)nc21 ?
KCNQ2 block: inactive

How did CN(C)CCCNCCCNC(=O)c1ccncc1 do in these assays?
KCNQ2 block: inactive

What do the screens show for `CCOC(=O)c1[nH]c2ccc(OC)cc2c1NS(=O)(=O)c1ccc(OC)cc1OC`?
KCNQ2 block: inactive

Results for COc1ccccc1NC(=O)COc1ccccc1C(=O)c1cnn(-c2ccccc2)c1 ?
KCNQ2 pot: -6.05; KCNQ2 block: -6.05*

What do the screens show for `O=C(Cc1cn2ccsc2n1)Nc1ccccc1Oc1ccccc1`?
KCNQ2 block: inactive

Results for O=C(O)c1ccc(NC(=S)N2CCCCC2)cc1 ?
KCNQ2 pot: 0.58; KCNQ2 block: inactive

Results for CN(C)S(=O)(=O)c1ccc(N2CCCC2)c(C(=O)Nc2ccc(C(N)=O)cc2)c1 ?
KCNQ2 block: inactive

What do the screens show for `CSCCC(NS(=O)(=O)c1cccs1)C(=O)NCc1ccccc1` (configuration not stated)?
KCNQ2 pot: 3.22; KCNQ2 block: inactive

How did O=C(c1cccc(-c2nnc(-c3ccccc3)o2)c1)N1CCCCCC1 do in these assays?
KCNQ2 pot: -5.81; KCNQ2 block: -5.81*

Results for CN(Cc1ccccc1)C(=O)COC(=O)c1ccccc1NS(=O)(=O)c1cccc(N)c1 ?
KCNQ2 block: inactive

How did Cc1ccc(-n2c(N)c(C(=O)Nc3c(C)n(C)n(-c4ccccc4)c3=O)c3nc4ccccc4nc32)cc1 do in these assays?
KCNQ2 pot: 1.28; KCNQ2 block: inactive

How did CC(=O)c1ccc(OCC(O)CN2CCc3ccccc3C2)cc1 (configuration not stated) do in these assays?
KCNQ2 pot: 0.24; KCNQ2 block: inactive

Results for Nc1ccc(S(=O)(=O)c2ccc(N)cc2)cc1 ?
KCNQ2 pot: 0.36; KCNQ2 block: inactive

How did O=C(c1cc(-c2cccc(Cl)c2)nc2ccccc12)N1CCCC1 do in these assays?
KCNQ2 pot: -8.08; KCNQ2 block: -8.08*

What do the screens show for `O=C(Nc1ccccc1)C1CC(=O)N(Cc2ccccc2)C1` (configuration not stated)?
KCNQ2 block: inactive

Results for O=C(CCN1CCC(c2ccccc2)C1)c1ccccc1 (configuration not stated) ?
KCNQ2 block: inactive

What do the screens show for `Nc1ccc(-c2cc(-c3cccc(N)c3)nc(-c3ccccc3)n2)cc1`?
KCNQ2 block: inactive

Results for COc1ccc(/C(N)=N/OC(=O)c2ccc(OC)c([N+](=O)[O-])c2)cc1OC ?
KCNQ2 pot: 0.16; KCNQ2 block: inactive

How did CCOc1ccccc1CN1CCN(Cc2cc3ccccc3[nH]2)CC1CCO (configuration not stated) do in these assays?
KCNQ2 block: inactive

How did COc1ccc(N2CCc3c(C)nc4c(OC)cccc4c32)cc1 do in these assays?
KCNQ2 pot: 1.09; KCNQ2 block: inactive

What do the screens show for `COc1ccc(Cl)cc1NC(=S)NCCc1ccc(S(N)(=O)=O)cc1`?
KCNQ2 block: inactive

How did COc1ccc(CNC(=O)c2csnn2)cc1 do in these assays?
KCNQ2 block: inactive
